Source: the supplement of paper PMC7156485

Assays:
Conditions in all cases: concentration: 10 µM; 24 h
HCC1569 [1] = assay: cell number relative to DMSO (% of DMSO); higher = more cells (less growth inhibition / toxicity)
Summary of the method: (§1)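 After 24 h at 37 °C with compounds at 10 µM, in triplicate, HCC1569 and TDF cells were fixed with 3.7% formaldehyde. Immunostaining used a rabbit anti-H1.0 antibody and an AlexaFluor 647 secondary, with DAPI, and six fields per well were imaged at ×10. H1.0 nuclear intensity or cell number is presented as percent of the plate control, from the median of replicates, with HCC1569 values smoothed for positional effects.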

TDF [2] = assay: as above
Summary of the method: as §1

TDF [3] = assay: H1.0 immunofluorescence intensity relative to DMSO (% of DMSO); higher = stronger H1.0 induction, active = 120 or more
Summary of the method: as §1

HCC1569 [4] = assay: H1.0 immunofluorescence intensity relative to DMSO (% of DMSO); higher = stronger H1.0 induction, active = 140 or more
Summary of the method: as §1
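Throughout, for H1.0 immunofluorescence intensity relative to DMSO: TDF is a line of transformed human dermal fibroblasts of mesenchymal origin.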
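Throughout, for cell number relative to DMSO: TDF denotes transformed human dermal fibroblasts of mesenchymal origin.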

SMILES	cell number (HCC1569 [1])	cell number (TDF [2])	H1.0 immunofluorescence intensity (TDF [3])	H1.0 immunofluorescence intensity (HCC1569 [4])
NCCS(=O)O [Hypotaurine]	106	106	96.6 (inactive)	88.6 (inactive)
CN(CC=CC#CC(C)(C)C)Cc1cccc2ccccc12.Cl	96.4	105	101 (inactive)	98.4 (inactive)
COc1cc(CNC(=O)CCCCCCC(C)C)ccc1O [Dihydrocapsaicin]	96.7	101	91.1 (inactive)	97 (inactive)
CCN(CC)CC(=O)Nc1c(C)cccc1C.Cl.O [Lidocaine.HCl.H2O]	99	99.8	89.5 (inactive)	103 (inactive)
O=C(O)C=CC(=O)O.O=C(O)C=CC(=O)O.OCCOCCN1CCN(C2=Nc3ccccc3Sc3ccccc32)CC1 [Quetiapine Fumarate]	99.3	97.8	94.5 (inactive)	100 (inactive)
CCN(CC)CCCC(C)Nc1ccnc2cc(Cl)ccc12.O=P(O)(O)O.O=P(O)(O)O (stereo unspecified) [Chloroquine diphosphate]	98.3	106	94.7 (inactive)	94.1 (inactive)
CCN(CC)CCNC(=O)c1cc(Cl)c(N)cc1OC [Metoclopramide]	102	105	97.1 (inactive)	108 (inactive)
O=C(O)CC/C=C\C[C@H]1CO[C@@H](c2ccccc2Cl)O[C@H]1c1ccccc1O	100	96.5	95.5 (inactive)	108 (inactive)
Cn1cc[nH]c1=S [Methimazole]	107	103	97.9 (inactive)	102 (inactive)
